Experimental data as given in PubChem BioAssay AID1159577 (Broad Institute, 2015).
Hit rate of the full screen: of about 1,300 compounds, about 240 (18%) were called active. Not shown: some 8% with an inconclusive outcome. The rule behind the calls is not given here. The list is a sample of the results. Entries with a potency or affinity are not part of this list.

Test: HepG2 cell cytotoxicity, dose response, cytotoxicity control, cherry-picked samples (AID 1159577);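 note: 0% = neutral control wells and -100% = positive control wells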
Settings: HepG2 cytotoxicity counterscreen, plate reader; series mostly up to 19.5 µM; activity change, negative = cytotoxicity: at the top concentration

SMILES | activity change, negative = cytotoxicity
COc1ccc(NC(=O)Nc2ccc3c(c2)[C@H]2C[C@H](CC(=O)N4CCc5ccccc5C4)O[C@H](CO)[C@H]2O3)cc1 | 17.4% (inactive)
COc1ccccc1-c1cccc(-c2nc(C(=O)Nc3nccs3)cc3c2[C@H](CCO)N(C(=O)CC2CC2)C3)c1 | 30.2% (inactive)
CO[C@H]1CN(C)C(=O)c2cc(NS(=O)(=O)c3ccccc3C)ccc2OC[C@H](C)N(C)C[C@H]1C | -7.94% (inactive)
CC(C)(O)C#Cc1ccc([C@H]2[C@H](CO)N3CCCCN(C(=O)c4ccc(F)cc4)C[C@@H]23)cc1 | 21.6% (inactive)
COc1ccc2c3c(n(C)c2c1)[C@H](CO)N(CC1CC1)CC31CN(C(=O)c2ccc3c(c2)OCO3)C1 | 1.85% (inactive)
CO[C@@H]1CN(C)C(=O)c2ccc(NC(=O)C3CCC3)cc2OC[C@@H](C)N(CC2CCCCC2)C[C@H]1C | -6.63% (inactive)
CO[C@@H]1CN(C)C(=O)c2cc(NC(=O)c3ccccc3F)ccc2OC[C@H](C)N(C(=O)c2ccccc2F)C[C@@H]1C | 14.7% (inactive)
C[C@H](CO)N1C[C@H](C)[C@@H](CN(C)C(=O)Nc2cccc3ccccc23)Oc2ccc(NC(=O)Cc3cn(C)c4ccccc34)cc2C1=O | -4.27% (inactive)
C[C@H](CO)N1C[C@H](C)[C@@H](CN(C)S(=O)(=O)c2ccc(C(F)(F)F)cc2)OCc2ccccc2-c2c(n(C)c3ccccc23)C1=O | 0.059% [at 21 µM] (inactive)
N#C[C@@H]1[C@H](c2ccccc2-c2cccc(F)c2)[C@@H](CO)N1C(=O)C1CCCC1 | 17.6% (inactive)
CC(C)(C)[S@@](=O)N1Cc2cc(C(=O)N[C@@H]3CCN(Cc4ccccc4)C3)nc(-c3cccc(-c4cccnc4)c3)c2[C@H]1CCO | 22.2% (inactive)
COCc1cn([C@@H]2C[C@@H]3O[C@H](CO)CC[C@@H]3O[C@@H]2CCc2ccc(-c3ccc(OC)cc3)cc2)nn1 | -7.81% (inactive)
CCCNC(=O)Nc1ccc2c(c1)C(=O)N(C)C[C@@H](OC)[C@H](C)CN(C(=O)C1CCOCC1)[C@@H](C)CO2 | 14.2% (inactive)
COc1ccc(NC(=O)N(C)C[C@@H]2Oc3cc(-c4ccc(C)cc4)ccc3S(=O)(=O)N([C@H](C)CO)C[C@@H]2C)cc1 | -9.12% (inactive)
C[C@H]1CN([C@@H](C)CO)S(=O)(=O)c2ccc(C#Cc3ccccc3)cc2O[C@@H]1CN(C)S(=O)(=O)c1cn(C)cn1 | -20.3% (inactive)
COc1ccc(NC(=O)N2CCCCN3[C@H](CO)[C@H](c4ccc(C#Cc5ccccn5)cc4)[C@@H]3C2)cc1 | -5.37% (inactive)
O=C(Nc1ccccc1)N1CCCCN2[C@H](CO)[C@H](c3ccc(C#Cc4cccnc4)cc3)[C@@H]2C1 | -11.5% (inactive)
COc1cccc(CN2CCCCN3[C@H](CO)[C@@H](c4ccc(C#Cc5cccnc5)cc4)[C@@H]3C2)c1 | -16.5% (inactive)
C[C@@H]1CN([C@H](C)CO)C(=O)c2c(c3ccccc3n2C)-c2ccccc2CO[C@@H]1CN(C)C(=O)[C@H](C)c1ccccc1 | -3.8% (inactive)
C[C@@H]1CN([C@H](C)CO)C(=O)c2ccccc2-c2ccccc2CO[C@H]1CN(C)C(=O)Nc1cccc(Cl)c1Cl | -0.614% [at 21 µM] (inactive)
C[C@H](CO)N1C[C@H](C)[C@H](CN(C)Cc2ccc(Oc3ccccc3)cc2)Oc2c(NC(=O)c3nc4ccccc4s3)cccc2C1=O | 11.9% (inactive)
C[C@H](CO)N1C[C@H](C)[C@H](CN(C)S(=O)(=O)c2cccs2)Oc2ccc(NC(=O)Cc3cn(C)c4ccccc34)cc2C1=O | -0.395% (inactive)

SMILES | activity change, negative = cytotoxicity
COc1ccc(C#Cc2ccc3c(c2)O[C@H](CN(C)S(=O)(=O)c2ccccc2F)[C@@H](C)CN([C@H](C)CO)S3(=O)=O)cc1 | 0.364% (inactive)
CC(C)(C)[S@@](=O)N1Cc2cc(C(=O)NCCN3CCCC3)nc(-c3cccc(-c4ccc(C#N)cc4)c3)c2[C@H]1CCO | -19.4% [at 21 µM] (inactive)
COCC(=O)Nc1ccc2c(c1)C(=O)N(C)C[C@H](OC)[C@H](C)CN(Cc1cc(F)ccc1F)[C@@H](C)CO2 | 15.5% (inactive)
COc1ccccc1CNC(=O)C[C@H]1C[C@H]2c3cc(NC(=O)Cc4ccncc4)ccc3O[C@H]2[C@H](CO)O1 | -27.4% (inactive)
C[C@H](CO)N1C[C@H](C)[C@H](CN(C)S(=O)(=O)c2ccc(C(F)(F)F)cc2)OCc2ccccc2-c2c(n(C)c3ccccc23)C1=O | -5.43% (inactive)
C[C@H]1CN([C@@H](C)CO)C(=O)c2c(c3ccccc3n2C)-c2ccccc2CO[C@@H]1CN(C)C(=O)Cc1ccccc1 | 8.45% [at 21 µM] (inactive)
C[C@H](CO)N1C[C@H](C)[C@@H](CN(C)Cc2ccc(-c3ccccc3)cc2)OCc2ccccc2-c2c(n(C)c3ccccc23)C1=O | -24% (inactive)
C[C@@H]1CN([C@@H](C)CO)C(=O)c2c(c3ccccc3n2C)-c2ccccc2CO[C@H]1CN(C)C(=O)Nc1ccccc1C(F)(F)F | -28.3% [at 21 µM] (inactive)
C[C@H]1CN([C@@H](C)CO)C(=O)c2c(c3ccccc3n2C)-c2ccccc2CO[C@@H]1CN(C)Cc1ccc(-c2ccccc2)cc1 | -16.6% (inactive)
C[C@H]1CN([C@@H](C)CO)C(=O)c2c(c3ccccc3n2C)-c2ccccc2CO[C@@H]1CN(C)C(=O)Nc1cccc(C(F)(F)F)c1 | 2.5% [at 21 µM] (inactive)
COc1ccc(S(=O)(=O)N2CCC3(CC2)CN(Cc2ccncc2)[C@@H](CO)c2[nH]c4cc(OC)ccc4c23)cc1 | -20.5% (inactive)
COc1ccccc1NC(=O)Nc1ccc2c(c1)OC[C@@H](C)N(Cc1ccccc1Cl)C[C@@H](C)[C@H](OC)CN(C)C2=O | -3.52% (inactive)
CCCN(C)C[C@@H]1Oc2cc(C#Cc3cccnc3)ccc2S(=O)(=O)N([C@@H](C)CO)C[C@H]1C | 10.7% (inactive)
COc1ccc2c3c([nH]c2c1)[C@H](CO)N(Cc1cc(F)ccc1F)CC31CCN(C(=O)C2CCC2)CC1 | 8.9% (inactive)
C[C@H](CO)N1C[C@H](C)[C@H](CN(C)C(=O)NC2CCCCC2)OCc2ccccc2-c2c(n(C)c3ccccc23)C1=O | 8.48% (inactive)
CO[C@H]1CN(C)C(=O)c2cc(NC(=O)c3ccccc3F)ccc2OC[C@H](C)N(C(=O)c2ccccc2F)C[C@H]1C | -15.7% (inactive)
CCC(=O)N1CC2(C1)CN(Cc1cccc(Cl)c1)[C@H](CO)c1c2c2ccc(OC)cc2n1C | 0.885% [at 21 µM] (inactive)
N#C[C@@H]1[C@H](c2ccccc2-c2ccccc2F)[C@H](CO)N1C(=O)C1CCOCC1 | -0.432% (inactive)
N#C[C@@H]1[C@@H](c2ccccc2C2=CCCC2)[C@@H](CO)N1C(=O)NC1CCCC1 | 1.93% (inactive)
CC(C)(C)S(=O)N1Cc2cc(C(=O)NCc3ccc(Oc4ccccc4)cc3)nc(-c3cccc(-c4cccc(F)c4)c3)c2[C@@H]1CCO (stereo partly specified) | 6.7% (inactive)
CN(C)C(=O)c1cccc(-c2cccc(-c3nc(C(=O)NC4CCCCC4)cc4c3[C@@H](CCO)N([S@](=O)C(C)(C)C)C4)c2)c1 | -15.1% [at 21 µM] (inactive)
COc1cccc(CNC(=O)c2cc3c(c(-c4cccc(-c5ccncc5)c4)n2)[C@H](CCO)N([S@@](=O)C(C)(C)C)C3)c1 | 15.6% (inactive)

SMILES | activity change, negative = cytotoxicity
COc1cccc(-c2cccc(-c3nc(C(=O)NCc4ccc(Oc5ccccc5)cc4)cc4c3[C@@H](CCO)N(S(=O)C(C)(C)C)C4)c2)c1 (stereo partly specified) | 17.5% (inactive)
C[C@H]1CN([C@@H](C)CO)C(=O)c2c(c3ccccc3n2C)-c2ccccc2CO[C@H]1CN(C)S(=O)(=O)c1ccc(C(F)(F)F)cc1 | -0.676% [at 21 µM] (inactive)
COCC(=O)N1[C@H](C#N)[C@@H](c2ccccc2-c2ccccc2)[C@H]1CO | -10.6% (inactive)
COc1ccc2c3c(n(C)c2c1)[C@@H](CO)N(C(=O)c1ccc(F)cc1)CC31CN(C(=O)Nc2ccc(F)cc2)C1 | 25.7% (inactive)
COc1ccc(C#Cc2ccc3c(c2)O[C@@H](CN(C)C(=O)Nc2cccc(OC)c2)[C@@H](C)CN([C@H](C)CO)S3(=O)=O)cc1 | -22.3% (inactive)
O=C(c1ccccn1)N1CC2(C1)[C@@H](c1ccccc1)[C@H](CO)N2Cc1ccc(Cl)cc1 | 6.35% (inactive)
COc1ccc(C#Cc2ccc([C@H]3[C@H]4CN(C(=O)c5ccc(F)cc5)CC(=O)N4[C@H]3CO)cc2)cc1 | -5.36% (inactive)
C[C@H](CO)N1C[C@H](C)[C@@H](CN(C)C(=O)Nc2ccc(F)cc2)OCc2ccccc2-c2c(n(C)c3ccccc23)C1=O | -5.84% [at 21 µM] (inactive)
CCC(=O)N1CC2(CCN(C(=O)Nc3ccccc3F)CC2)c2c([nH]c3cc(OC)ccc23)[C@H]1CO | -3.9% (inactive)
COc1ccc2c3c([nH]c2c1)[C@@H](CO)N(C(=O)Cc1ccccc1)CC31CCN(C(=O)Cc2ccccc2)CC1 | -4.6% (inactive)
CCC(=O)N1CC2(C1)CN(C(=O)Nc1ccccc1F)[C@H](CO)c1[nH]c3cc(OC)ccc3c12 | 30.1% (inactive)
COc1ccc2c3c([nH]c2c1)[C@@H](CO)N(C(=O)c1cccc(F)c1)CC31CCN(C(=O)c2ccccc2)CC1 | -4.87% (inactive)
COc1cccc(-c2ccc3c(c2)[C@@H]2[C@@H](CCN2C(=O)C2CCCC2)[C@H](CO)N3)c1 | -7.28% (inactive)
CN(C)c1ccc2c(c1)[C@@H]1C[C@@H](CC(=O)N3CCc4ccccc4C3)O[C@@H](CO)[C@@H]1O2 | 25.9% (inactive)
O=C(c1ccc(F)cc1)N1CC(=O)N2[C@H](CO)[C@H](c3ccc(C#Cc4ccc(F)cc4)cc3)[C@H]2C1 | -19.2% (inactive)
CCC(=O)N1CCC2(CC1)CN(Cc1cc(F)ccc1F)[C@@H](CO)c1[nH]c3cc(OC)ccc3c12 | 14.9% (inactive)
COc1ccccc1C#Cc1ccc([C@H]2[C@@H](C#N)N(C(=O)C3CCCCC3)[C@H]2CO)cc1 | -30.5% (inactive)
COc1ccccc1C#Cc1ccc([C@@H]2[C@H](C#N)N(C(=O)C3CCCC3)[C@H]2CO)cc1 | -10.7% (inactive)
COc1cccc(C#Cc2ccc([C@H]3[C@@H](C#N)N(C(=O)C4CCCC4)[C@@H]3CO)cc2)c1 | -17.4% (inactive)
COc1cccc(C#Cc2ccc([C@@H]3[C@@H](C#N)N(C(=O)C4CCCCC4)[C@H]3CO)cc2)c1 | -18.6% (inactive)
COCC(=O)N1CC2(C1)CN(Cc1ccccc1F)[C@@H](CO)c1[nH]c3cc(OC)ccc3c12 | 25.2% [at 21 µM] (inactive)
C[C@H](CO)N1C[C@H](C)[C@@H](CN(C)C(=O)C2CCCCC2)Oc2ncc(/C=C/c3ccccc3)cc2C1=O | 16.2% (inactive)
